mcGAS lum = inhibitors of mouse cGAS; hit rate 0.15% among 160,000; Q8C6L5; recombinant cGAS, Kinase-Glo ATP depletion luminescence; inhibition, % at 12.5 µM;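 note: 0% = negative control wells and 100% = reference inhibitor with no enzyme activity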
hcGAS inh = blocks human cGAS activity. inhibition, % at 12.5 µM. hit rate 0.081% among 290,000. Q8N884. recombinant h-cGAS, ATP depletion, Kinase-Glo luminescence;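 note: 0% = vehicle reaction and 100% = reaction without DNA for no activity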
Target sequence (Q8N884 whole entry, looked up): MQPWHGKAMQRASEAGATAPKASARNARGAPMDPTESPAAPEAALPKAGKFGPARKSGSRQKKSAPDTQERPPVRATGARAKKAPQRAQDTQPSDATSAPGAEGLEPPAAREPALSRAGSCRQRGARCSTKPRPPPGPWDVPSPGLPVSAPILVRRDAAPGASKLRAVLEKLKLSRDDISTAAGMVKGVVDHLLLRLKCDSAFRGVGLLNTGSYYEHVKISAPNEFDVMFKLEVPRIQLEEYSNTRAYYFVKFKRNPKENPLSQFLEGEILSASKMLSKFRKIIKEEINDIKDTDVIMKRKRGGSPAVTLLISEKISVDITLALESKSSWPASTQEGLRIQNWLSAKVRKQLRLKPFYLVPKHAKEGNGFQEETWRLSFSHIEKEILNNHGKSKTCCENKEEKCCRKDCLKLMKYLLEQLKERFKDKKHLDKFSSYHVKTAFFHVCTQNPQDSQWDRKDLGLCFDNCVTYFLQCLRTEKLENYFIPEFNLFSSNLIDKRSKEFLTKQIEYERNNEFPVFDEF
NPYLR7 agonist = activates Aedes aegypti NPYLR7 receptor; HEK293T NPYLR7/Galpha15, GCaMP6s calcium fluorescence; activation, % at 10 µM; hit rate 0.15% among 270,000; in the data active = activation above about 40%;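 note: 0% = vehicle and 100% = reference agonist at the receptor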
* marks the source's active call; other numbers are inactive results; x = no result shown; + = active, no number; ! = not confirmed by another sample. This is a sample that favours compounds with a hit; in the whole collection about 0.28% have one here. Cut-off read from the data, not from the text of the source, unless noted: active = inhibition above about 40%; inactive = the rest.

SMILES	mcGAS lum	hcGAS inh	NPYLR7 agonist
N=C1/C(=C/c2cccs2)C(=O)N=C2SC(Cc3ccccc3)=NN12	x	3	0
N#CC1C(=N)SC(=N)C(C#N)C1c1ccc(F)cc1F (stereo unspecified)	24	18	0
CN(c1ccccc1)c1nnc(C(C)(C)C)c(=O)[nH]1	x	-5	5
Cc1ccc(C(=O)Nc2cccc(CNCCCN3CCCC3=O)c2)cc1	x	-4	5
COc1ccccc1C1CC(c2cccc(F)c2)=NN1C(=O)CN1CCC2(CC1)OCCO2 (stereo unspecified)	-4	-4	2
CCOc1nc(Cl)c(C=O)n1-c1ccccc1	x	-7	0
c1ccc(CNc2nc(NCCc3ccncc3)c3sccc3n2)cc1	x	-11	59*
Cc1ccc(-c2nc(C(=O)Nc3cccn(C)c3=O)cs2)o1	x	1	-1
CCOC(=O)c1sc(NC(=O)CSc2nnc(C)s2)c(C(=O)OCC)c1C	61*	-4	-4
Fc1cc(F)cc(C2C=C(c3ccco3)Nc3ncnn32)c1 (stereo unspecified)	x	8	78*
CCc1cc(=O)[nH]c2n[nH]c(=S)n12	x	3	-3
CCCn1c2c(c(=O)n(C)c1=O)C(=O)C(=Cc1ccc(N(C)C)cc1)N2	-5	-2	259*
CC(C)S(=O)(=O)Oc1ccc(CN(C(=O)c2cccc(F)c2)C2CC2)cc1	-4	-11	24
Cc1ccc(N(CCC#N)C(=O)CN2CCCc3ccccc32)cc1C	-17	-6	22
COc1ccc(-c2coc3cc(O)ccc3c2=O)c(OC)c1O	-2	-2	-4
Cc1cccc(N2C(=O)c3cccc4c(N)ccc(c34)C2=O)c1	-1	4	77
N#CC1C(=N)Oc2cc(N)ccc2C1c1ccccc1I (stereo unspecified)	x	-3	26
COc1ccc2c(C)nc(N=C(N)N)nc2c1	x	5	59*
CCCCN(CC)Cc1csc(C)c1CC	x	-9	2
COCCN1C(=O)/C(=C/c2ccc(O)c(OC)c2)SC1=S	x	-34	50
FC(F)(F)c1ccc(-c2nc3ccc(Cl)cn3c2NCc2ccccc2)cc1	-8	-7	47*
CCOC(=O)C1CCCN(C(=O)c2cc(-c3cccc(OC)c3)n3nc(-c4ccccc4)cc3n2)C1 (stereo unspecified)	-6	-1	20
Cc1cc2nc3c(=O)[nH]c(=O)nc-3n(C)c2cc1C=O	x	-5	-1
CCOCCCN1COc2ccc3c(c2C1)O/C(=C\c1ccc(OC)cc1)C3=O	-8	-6	42
c1cc(CN2CCCC2)cc(NCc2csnn2)c1	-4	-6	1
SMILES	mcGAS lum	hcGAS inh	NPYLR7 agonist
COc1cc(C=C2COc3ccccc3C2=O)ccc1OCC#N	38	-5	0
Nc1ccc(-c2nc3cc(N)cc(Cl)c3o2)cc1	-3	-3	118*
CC(=NCCCn1ccnc1)c1c(-c2ccccc2)[nH]n(-c2nc3ccccc3s2)c1=O	4	6	-4
NC(=NCCCCCCN=C(N)N=C(N)Nc1ccc(Cl)cc1)N=C(N)Nc1ccc(Cl)cc1	-4	-4	70*!
COc1ccc(/C=C/C(=O)c2ccc(O)cc2O)cc1	x	-1	-17
COc1ccc2c(c1)CCC(=Cc1cc(Br)ccc1OC)C2=O	-5	-2	-1
Cc1ccc(C)c(C2c3cccn3CCCN2Cc2ccsc2)c1 (stereo unspecified)	-4	-3	2
Oc1cc(O)c2c(c1)O[C@H](c1ccc(O)c(O)c1)[C@@H](O)C2	-5	-2	-1
COc1ccc(C(=O)N(Cc2cccc(OS(=O)(=O)c3cccc(C(F)(F)F)c3)c2)C(C)C)cc1	-6	-15	-10
O=C(NCCNc1nc(-c2ccccc2Cl)nc2cc(Cl)ccc12)c1ccc(C(F)(F)F)cc1	-5	-6	7
Cc1cc(O)c(CN2CCN(C)CC2)c2c1C(=O)/C(=C/c1ccncc1)O2	-2	-3	26
COc1cc(C=C(C#N)C(=O)OC(C)C)cc(Cl)c1O	x	-4	83*
Nc1nc2nc(Br)[nH]c2c(=O)[nH]1	12	52*	-3
COc1cc(C(=O)C=Cc2ccc(OC(F)F)cc2)ccc1O	35	-1	-6
CN(C)CCCN1c2ccccc2Sc2ccc(C(F)(F)F)cc21	-6	-3	9
CSCc1cccc(C(=O)Nc2cccnc2)c1	x	-17	2
NC(=S)NN=C(C(=O)c1ccccn1)c1ccccn1	x	-7	-3
COCC(=O)Nc1cc(-c2ccc(C)cc2)cc(-c2ccccc2)n1	x	-5	8
COc1cccc(C2CN(C(=O)CC(C)(C)C)CC2C(=O)NCc2ccccn2)c1OC (stereo unspecified)	x	+	5
O=C1C(=Cc2cccnc2)Sc2ccccc21	65*	0	12
CCCNC(=O)N1CCN(c2nc3c(s2)CN(C(=O)CC)CC3)CC1	-6	-6	x
O=C(c1cccnc1)N1CCC(CO)(Cc2ccccc2Cl)CC1	x	-3	x
O=c1oc2c(CN3CCN(CCO)CC3)c(O)ccc2cc1-c1nc2ccccc2s1	x	-5	66*
CN(C)/C=C1\C(=O)N(c2c(Cl)cccc2Cl)c2cc(C=C(C#N)C#N)ccc21	x	-38	125*
COc1cc(C=C(C#N)S(=O)(=O)c2ccc(Cl)cc2)cc2c1OCCO2	x	-4	1
SMILES	mcGAS lum	hcGAS inh	NPYLR7 agonist
Cc1cc(NC(=O)CSc2nc3c(-c4ccccc4)c(C)nn3c(=O)[nH]2)no1	-3	46*	9
CCN1c2ccccc2Sc2cc(C=O)ccc21	x	0	8
O=c1oc(C=Cc2ccco2)nc2sc3c(c12)CCCC3	x	-8	-2
O=C1c2ccccc2-c2nc3ccccc3nc21	x	-1	2
Cc1ccccc1-c1nc(C(N)=O)c2[nH]c(=O)n(-c3ccccc3)c2n1	-7	-4	11
CCOc1cc2c(cc1C=C(C#N)C#N)OC(C)C2 (stereo unspecified)	x	-5	95*
N=C(N)Sc1cn(CCNC(=O)c2cccs2)c2ccccc12	-5	-3	-10
COc1ccc(CCN2COc3ccc4c(c3C2)O/C(=C\c2ccncc2)C4=O)cc1OC	11	-2	55*
N=C(N)c1ccc(OCCCCCOc2ccc(C(=N)N)cc2)cc1	x	4	66*!
